The source of these data is the supplement of paper PMC9262897, “Low-cost anti-mycobacterial drug discovery using engineered E. coli” (Nature Communications, 2022).

Common to all, as to assay: growth (OD600 after 10 h); higher = more growth (less inhibition)
For experiment [1], the system named is E. coli TESEC Alr+ wild-type control. To be noted: compound 0.1 mM; raw OD600 reference: median of DMSO wells 0.241, cell-free background 0.041. As to the method:
(§1)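 TESEC Mtb Alr E. coli, or the Alr+ wild-type control, in 384-well plates with Prestwick library compounds at 0.1 mM and 1% DMSO, across arabinose induction levels of 1E3 to 1E7 nM. Growth is read as OD600 after 10 h at 37 °C in triplicate biological replicates.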

For experiment [2], the system named is E. coli TESEC Mtb Alr. To be noted: compound 0.1 mM. Here is the method: as §1
For a further experiment, the system named is E. coli TESEC Mtb Asd. To be noted: compound 0.1 mM. As to the method: (§2)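 TESEC E. coli strains in which the native enzyme is deleted and replaced by arabinose-inducible Mtb Asd, DapB, CysH or TrpD, each grown in its selective medium. Strains were screened against the Prestwick library at 0.1 mM and 1% DMSO in 384-well format at low and high arabinose induction. Growth is read as OD600 after 10 h in triplicate.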

In a further experiment the test system is E. coli TESEC Mtb DapB. To be noted: compound 0.1 mM. As to the method:
as §2

For experiment [3], the system named is E. coli TESEC Alr+ wild-type control. To be noted: compound 0.1 mM; raw OD600 reference: median of DMSO wells 0.49, cell-free background 0.052. Here is the method:
(§3)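 TESEC Mtb Alr E. coli (ΔaraC ΔtolC ΔentC Δalr ΔdadX, arabinose-inducible Mtb Alr) or the Alr+ wild-type control strain, grown in defined M9-fructose medium without D-alanine in 96-well plates with Prestwick library compounds at 0.1 mM and 1% DMSO. Low Alr induction is 0.1 µM arabinose and high induction is 10 mM arabinose.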

For experiment [4], the system named is E. coli TESEC Mtb Alr. The conditions noted are these: compound 0.1 mM. Here is the method:
as §3
The source holds these as a separate data set.

Setting [5] is: arabinose 1000 nM, raw OD600 reference: median of DMSO wells 0.294, cell-free background 0.041.
Setting [6] is: arabinose 10000 nM, raw OD600 reference: median of DMSO wells 0.264, cell-free background 0.041.
[7] abbreviates: arabinose 100000 nM, raw OD600 reference: median of DMSO wells 0.201, cell-free background 0.041.
Where [8] appears, read: arabinose 1000000 nM, raw OD600 reference: median of DMSO wells 0.193, cell-free background 0.041.
Where [9] appears, read: arabinose 10000000 nM, raw OD600 reference: median of DMSO wells 0.146, cell-free background 0.041.
[10] abbreviates: arabinose induction (level): High, raw OD600 reference: median of DMSO wells 0.331, cell-free background 0.041.
[11] abbreviates: arabinose induction (level): Low, raw OD600 reference: median of DMSO wells 0.417, cell-free background 0.041.
The mark [12] stands for this setting: arabinose induction (level): High, raw OD600 reference: median of DMSO wells […], cell-free background 0.041.
Where [13] appears, read: arabinose induction (level): Low, raw OD600 reference: median of DMSO wells 0.227, cell-free background 0.041.
Where [14] appears, read: arabinose 100 nM, raw OD600 reference: median of DMSO wells 0.413, cell-free background 0.052.
[15] abbreviates: arabinose 10000000 nM, raw OD600 reference: median of DMSO wells […], cell-free background 0.052.

Where a name gives a salt, the structure may show the parent alone. ± gives the standard deviation of the averaged measurements.

Turning to `O=C(Oc1cccc2cccnc12)c1ccccc1` [Benzoxiquine], the growth in experiment [1] is 0.222 ± 0.0051; in the experiment on E. coli TESEC Mtb Alr [2] (setting [5]), 0.264 ± 0.016; with E. coli TESEC Mtb Alr [2] (setting [6]) it was 0.28 ± 0.0036; in the experiment with E. coli TESEC Mtb Alr [2] (setting [7]) it was 0.172 ± 0.014; in the experiment on E. coli TESEC Mtb Alr [2] (setting [8]), 0.198 ± 0.011; with E. coli TESEC Mtb Alr [2] (setting [9]), 0.14 ± 0.01. Moreover, the growth in the experiment with E. coli TESEC Mtb Asd (setting [10]) was determined as 0.316 ± 0.12; with E. coli TESEC Mtb Asd (setting [11]) it was 0.289 ± 0.017; in the experiment with E. coli TESEC Mtb DapB (setting [12]) it was 0.182 ± 0.018; in the experiment on E. coli TESEC Mtb DapB (setting [13]) it was 0.201 ± 0.015; in experiment [3] it was 0.505 ± 0.036; in the experiment on E. coli TESEC Mtb Alr [4] (setting [14]), 0.368 ± 0.016. This compound gave a growth in the experiment on E. coli TESEC Mtb Alr [4] (setting [15]) of 0.281 ± 0.01.
With `CN(C)CCN1C(=O)c2ccccc2N(C)c2ccccc21` [Dibenzepine hydrochloride], the growth in experiment [1] was 0.234 ± 0.0039; in the experiment on E. coli TESEC Mtb Alr [2] (setting [5]), 0.312 ± 0.018; in the experiment on E. coli TESEC Mtb Alr [2] (setting [6]), 0.286 ± 0.0089; with E. coli TESEC Mtb Alr [2] (setting [7]), 0.185 ± 0.03; in the experiment with E. coli TESEC Mtb Alr [2] (setting [8]), 0.167 ± 0.0098; in the experiment on E. coli TESEC Mtb Alr [2] (setting [9]), 0.139 ± 0.0036. For the same compound, the growth worked out at 0.23 ± 0.059 in the experiment with E. coli TESEC Mtb Asd (setting [10]); 0.317 ± 0.04 in the experiment on E. coli TESEC Mtb Asd (setting [11]); 0.165 ± 0.012 with E. coli TESEC Mtb DapB (setting [12]); 0.187 ± 0.0044 in the experiment on E. coli TESEC Mtb DapB (setting [13]); 0.608 ± 0.13 in experiment [3]; 0.415 ± 0.0072 in the experiment with E. coli TESEC Mtb Alr [4] (setting [14]). The compound also yielded a growth with E. coli TESEC Mtb Alr [4] (setting [15]) of 0.34 ± 0.015.
On to `O=C(NC(Cc1cc(=O)[nH]c2ccccc12)C(=O)O)c1ccc(Cl)cc1` (stereo unspecified) [Rebamipide], for which the growth in experiment [1] was found to be 0.26 ± 0.0077; in the experiment on E. coli TESEC Mtb Alr [2] (setting [5]), 0.314 ± 0.015; in the experiment on E. coli TESEC Mtb Alr [2] (setting [6]), 0.259 ± 0.0053; in the experiment with E. coli TESEC Mtb Alr [2] (setting [7]), 0.211 ± 0.01; with E. coli TESEC Mtb Alr [2] (setting [8]), 0.196 ± 0.0026; in the experiment with E. coli TESEC Mtb Alr [2] (setting [9]), 0.146 ± 0.0044. For the same compound, the growth was found to be 0.312 ± 0.035 in the experiment on E. coli TESEC Mtb Asd (setting [10]); 0.435 ± 0.058 in the experiment on E. coli TESEC Mtb Asd (setting [11]); 0.221 ± 0.0038 in the experiment on E. coli TESEC Mtb DapB (setting [12]); 0.244 ± 0.011 with E. coli TESEC Mtb DapB (setting [13]); 0.484 ± 0.068 in experiment [3]; 0.409 ± 0.012 with E. coli TESEC Mtb Alr [4] (setting [14]). This compound gave a growth with E. coli TESEC Mtb Alr [4] (setting [15]) of 0.368 ± 0.014.
With `Nc1c2c(nc3ccccc13)CCCC2O` (racemic) [Hydroxytacrine maleate (R,S)], the growth in experiment [1] is 0.227 ± 0.0038; in the experiment with E. coli TESEC Mtb Alr [2] (setting [5]), 0.264 ± 0.028; in the experiment on E. coli TESEC Mtb Alr [2] (setting [6]) it was 0.257 ± 0.0076; in the experiment on E. coli TESEC Mtb Alr [2] (setting [7]), 0.202 ± 0.025; in the experiment on E. coli TESEC Mtb Alr [2] (setting [8]), 0.176 ± 0.0061; in the experiment on E. coli TESEC Mtb Alr [2] (setting [9]), 0.144 ± 0.0023. In addition, the growth with E. coli TESEC Mtb Asd (setting [10]) was 0.218 ± 0.012; in the experiment with E. coli TESEC Mtb Asd (setting [11]), 0.257 ± 0.034; with E. coli TESEC Mtb DapB (setting [12]), 0.203 ± 0.018; in the experiment on E. coli TESEC Mtb DapB (setting [13]) it was 0.205 ± 0.015; in experiment [3], 0.612 ± 0.088; in the experiment with E. coli TESEC Mtb Alr [4] (setting [14]) it was 0.4 ± 0.0077. In the experiment with E. coli TESEC Mtb Alr [4] (setting [15]), this compound displayed a growth of 0.352 ± 0.0099.
Regarding `OC(CCN1CCCCC1)(c1ccccc1)c1ccccc1` [Pridinol methanesulfonate salt], the growth in experiment [1] is 0.226 ± 0.0064; in the experiment on E. coli TESEC Mtb Alr [2] (setting [5]) it was 0.299 ± 0.011; with E. coli TESEC Mtb Alr [2] (setting [6]), 0.28 ± 0.012; in the experiment on E. coli TESEC Mtb Alr [2] (setting [7]), 0.193 ± 0.0055; in the experiment with E. coli TESEC Mtb Alr [2] (setting [8]) it was 0.177 ± 0.0082; with E. coli TESEC Mtb Alr [2] (setting [9]) it was 0.151 ± 0.0016. In addition, the growth in the experiment on E. coli TESEC Mtb Asd (setting [10]) came to 0.468 ± 0.015; in the experiment with E. coli TESEC Mtb Asd (setting [11]) it was 0.466 ± 0.027; with E. coli TESEC Mtb DapB (setting [12]), 0.194 ± 0.02; with E. coli TESEC Mtb DapB (setting [13]), 0.262 ± 0.035; in experiment [3] it was 0.469 ± 0.027; with E. coli TESEC Mtb Alr [4] (setting [14]), 0.397 ± 0.032. This compound showed a growth in the experiment on E. coli TESEC Mtb Alr [4] (setting [15]) of 0.352 ± 0.011.
With `CC(=O)N1CCN(c2ccc(OCC3COC(Cn4ccnc4)(c4ccc(Cl)cc4Cl)O3)cc2)CC1` (stereo unspecified) [Ketoconazole], the growth in experiment [1] was 0.05323 ± 0.00038; in the experiment on E. coli TESEC Mtb Alr [2] (setting [5]) it was 0.0525 ± 0.0042; in the experiment with E. coli TESEC Mtb Alr [2] (setting [6]) it was 0.04237 ± 0.00035; with E. coli TESEC Mtb Alr [2] (setting [7]) it was 0.0541 ± 0.0007; in the experiment on E. coli TESEC Mtb Alr [2] (setting [8]), 0.04317 ± 0.0004; with E. coli TESEC Mtb Alr [2] (setting [9]), 0.05383 ± 5.8e-05. Further, the growth with E. coli TESEC Mtb Asd (setting [10]) stood at 0.0601 ± 0.0054; in the experiment on E. coli TESEC Mtb Asd (setting [11]), 0.0507 ± 0.0015; with E. coli TESEC Mtb DapB (setting [12]), 0.0759 ± 0.0062; with E. coli TESEC Mtb DapB (setting [13]), 0.0712 ± 0.0069; in experiment [3], 0.0814 ± 0.011; with E. coli TESEC Mtb Alr [4] (setting [14]), 0.32 ± 0.041. Moreover, the growth in the experiment with E. coli TESEC Mtb Alr [4] (setting [15]) worked out at 0.0608 ± 0.0022.
As for `C[C@]1(Cn2ccnn2)[C@H](C(=O)O)N2C(=O)C[C@H]2S1(=O)=O` [Tazobactam], the growth came out at 0.249 ± 0.011 in experiment [1]; 0.0404 ± 0.0022 in the experiment with E. coli TESEC Mtb Alr [2] (setting [5]); 0.0384 ± 0.0001 in the experiment with E. coli TESEC Mtb Alr [2] (setting [6]); 0.045 ± 0.0019 with E. coli TESEC Mtb Alr [2] (setting [7]); 0.18 ± 0.015 in the experiment with E. coli TESEC Mtb Alr [2] (setting [8]); 0.074 ± 0.0014 in the experiment with E. coli TESEC Mtb Alr [2] (setting [9]). Further, the growth turned out to be 0.405 ± 0.031 in the experiment with E. coli TESEC Mtb Asd (setting [10]); 0.424 ± 0.022 in the experiment with E. coli TESEC Mtb Asd (setting [11]); 0.195 ± 0.004 in the experiment with E. coli TESEC Mtb DapB (setting [12]); 0.19 ± 0.017 in the experiment with E. coli TESEC Mtb DapB (setting [13]); 0.0454 ± 0.00051 in experiment [3]; 0.245 ± 0.17 with E. coli TESEC Mtb Alr [4] (setting [14]). Moreover, the growth in the experiment on E. coli TESEC Mtb Alr [4] (setting [15]) was 0.0826 ± 0.0045.
